Active and inactive are the calls of the source. How the source made its calls: active means hit-call score of the fitted dose curve at least 0.9, where 1 is the maximum; inactive means score below 0.9.
Read-out: Lipoprotein lipase (LPL), LPL (gene 4023)
Experiment: LTEA_HepaRG_LPL: Life Technologies and Expression Analysis (LTEA) Assay for Lipoprotein lipase (LPL) using HepaRG (AID 2283515)
Details: mRNA level, 48 h; actives raise or lower the signal
Procedure: LTEA_HepaRG is a cell based, multiplexed-readout assay that uses HepaRG, a human liver cell line, with measurements taken at 48 hours after chemical dosing on a 96-well plate.LTEA_HepaRG_LPL is one of 102 assay component(s) measured in the LTEA HepaRG cell culture assay. It is a marker of Steatosis.Data from the assay component LTEA_HepaRG_LPL was analyzed into 1 endpoint. This assay endpoint, LTEA_HepaRG_LPL, was analyzed with bidirectional fitting relative to DMSO as the negative control and baseline of activity. Using a type of inducible reporter, measures of mRNA induction for gain or loss-of-signal activity can be used to understand regulation of transcription factor activity. To generalize the intended target to other relatable targets, this assay endpoint is annotated to the esterase intended target family, where the subfamily is lipase.
A total of 1060 chemcials from the ToxCast library were tested in eight-point concentration-response experiments. Cell culture and cytotoxicity assays were conducted at Thermo Fisher Scientific's Custom Services facility (Madison, WI). A single lot of human HepaRG cells (Thermo Fisher Scientific, Frederick, MD) was used for the cell culture experiments. 96-well format collagen type I coated plates of human HepaRG cells were prepared using established methods. Briefly, cryopreserved HepaRG cells were thawed, plated at a density of approximately 100,000 cells/well in HepaRG Thaw, Plate, and General Purpose media (HPRG770, Thermo Fisher Scientific), and incubated for 48 hours. 0.5% DMSO was selected as vehicle control to balance the requisite need of DMSO in HepaRG cultures to maintain differentiation (for example, baseline metabolism, proportions of hepatocytes vs. cholangiocytes), while enabling further hepatic receptor pathway activation (for example, PXR and CAR) in response to chemical exposure. 48 hours after plating, the culture medium was replaced with HepaRG Serum-Free Incudtion Media. Cells were exposed to each test chemical in duplicate and maintained in CO2 incubators for another 48 hours. Chemical plates were thawed to room temperature and 200x concentrations of treatment groups were prepared. 8-point conentration-reponse curves were made with the highest exposure at 100 uM, followed by half-log dilutions, all in 0.5% DMSO. Each test plate contained variouse controls, induction positive controls (1mM phenobarbital), cytotoxicity positive controls ([…] aflatoxin B1), vehicle controls (0.5% DMSO), and total lysis controls (0.5% DMSO). Cell morphology images were taken using an Essen IncuCyte FLR automated microscope, with six 96-well plates imaged in about 24 minutes. Images were captured and exported and JPEG files. Spent culture media was transfered to black-well plates for the LDH assay, and remaining media was sorted at -80 C for later use. Cells were treated with RLT buffer and frozen until shipped for gene expression analysis. Total RNA was isolated from the cell suspension in 75 uL of Buffer RLT (Qiagen, Germantown, MD 20874) by Quintiles/Expression Analysis (Durham, NC) using a custom isolation procedure. Total RNA from each plate well was transferred to a preamplification plate. Fluidigm's 96.96 Dynamic ArrayTM (Fluidigm, Amsterdam, the Netherlands) technology was used for gene expression analyses by quantitative reverse transcription polymerase chain reaction (qRT-PCR, performed by Quintiles/Expression Analysis, Durham, NC)89. Standard TaqManTM Assays (Applied Biosystems/ThermoFisher Scientific, Foster City, CA) were used to assess the expression of 93 genes selected based on their selectivity and sensitivity to important hepatic receptors known to be modulated by environmental chemicals; importance in human hepatocyte functionality; and hepatotoxicity. […]

outcome, inactive:
CC(C)=CCCC(C)=CC=O, C[C@](N)(Cc1ccc(O)c(O)c1)C(=O)O, Cc1ccc(S(=O)(=O)O)cc1C, Nc1cccc(N)c1, CC1=CC(=O)CC(C)(C)C1, CCCCC(CC)COC(=O)CCCCCCCCC(=O)OCC(CC)CCCC (stereo not given), Cn1c(=O)c2c(ncn2C)n(C)c1=O, CC(C)(O)c1coc(S(=O)(=O)NC(=O)Nc2c3c(cc4c2CCC4)CCC3)c1, CCOC(=O)COc1ccc2c(c1)CC(NCC(O)c1cccc(Cl)c1)CC2 (stereo not given), C1=CCCC=CCCC=CCC1, CCC(C)(C)C(=O)O[C@H]1C[C@@H](C)C=C2C=C[C@H](C)[C@H](CC[C@@H]3C[C@@H](O)CC(=O)O3)[C@H]21, CCOCCO, CCCC(=O)OCC, CCOC(=O)CC(CC(=O)OCC)(OC(C)=O)C(=O)OCC, CN(C)c1ccc(Cc2ccc(N(C)C)cc2)cc1, CCNc1ccccc1, CCOC(=O)c1ccc(C2CCC(NC[C@H](O)COc3ccc(O)c(NS(C)(=O)=O)c3)CC2)cc1 (stereo not given in full), CC(C)=CCCC(C)CCO (stereo not given), O=C(NS(=O)(=O)/C=C/c1ccccc1)c1ccc(F)cc1Cl, CC(C)CCCCCCCOC(=O)CCCCC(=O)OCCCCCCCC(C)C, CC[C@H](C)C(=O)O[C@H]1C[C@@H](C)C=C2C=C[C@H](C)[C@H](CC[C@@H]3C[C@@H](O)CC(=O)O3)[C@H]21, CCCCCCCCCCCCc1ccccc1, O=c1n(CC2CO2)c(=O)n(CC2CO2)c(=O)n1CC1CO1 (stereo not given), COc1ccc(/C=C/S(=O)(=O)NC(=O)c2ccc(C)cc2Cl)cc1, CCCCCCCCCCCCCCCO, CC(=O)OC[C@H]1O[C@@](COC(C)=O)(O[C@H]2O[C@H](COC(C)=O)[C@@H](OC(C)=O)[C@H](OC(C)=O)[C@H]2OC(C)=O)[C@@H](OC(C)=O)[C@@H]1OC(C)=O, C=CCCCCCCCCC(=O)O, O=C(O)CC(O)C(=O)O (stereo not given)

AC50, active:
COc1ccc2sc(C(=O)Nc3nnn[nH]3)c(OC(C)C)c2c1 12.7 µM, Oc1ccc2c(c1)-c1ccccc1C2 25.2 µM, COc1cccc(-c2ccc(/C=C\CN3CCCCCC3)cc2Cl)c1 79 µM, CC(C)c1cccc(C(C)C)c1N1C(=O)c2ccc(O)cc2C1=O 83.4 µM, Cc1ccc(N)cc1O 31.8 µM, COCCOc1cc2cc(C(=O)NC3CCN(C(C)C)CC3)n(CC(=O)Nc3ccc(Cl)cn3)c2cn1 8.93 µM, Fc1ccccc1[C@@H](F)COC1CCC(Nc2ncnc3[nH]ncc23)CC1 (stereo not given in full) 28 µM, CNS(=O)(=O)c1cc(C(=O)N2CCC(CCN3C4CCC3CC(n3c(C)nc5ccccc53)C4)(c3cccc(F)c3)CC2)c(Cl)cc1F (stereo not given) 18.2 µM, CCOc1cccc(-n2cc(C(=O)N3CCN(c4cc(C(=O)O)c5ccccc5c4)CC3)nc2-c2ccc(C)cc2)c1 87.1 µM, O=c1[nH]c2ccc(S(=O)CCN3CCC(Cc4ccc(F)cc4)CC3)cc2o1 (stereo not given) 59.5 µM, Cc1[nH]cnc1C[C@H]1CCc2c(C)c3ccccc3n2C1=O 79 µM, O=P(OC(CCl)CCl)(OC(CCl)CCl)OC(CCl)CCl 91.3 µM

Reference: PubChem BioAssay (EPA / NIEHS)
